# Source: PubChem (National Center for Advancing Translational Sciences (NCATS))
# IMPase cell inh: qHTS Assay for Identifying the Cell-Membrane Permeable IMPase Inhibitors | inhibition (IP1 accumulation), % at 46.1 µM | 120,000 tested, under 10 active | CHO-M1 cells, IP1 accumulation, HTRF TR-FRET ratio | AID 901, 2007 | Inositol monophosphatase 1 (Rattus norvegicus), P97697; active means well fitted curve in the direction sought with a large enough effect in the signal ratio, not every such curve was filed as active; inconclusive means small, poorly fitted or top-dose-only effect, or a change in a side signal; inactive means no such curve, though single readings can be large or run the other way; the % refers to the signal ratio;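 further: cells stimulated with carbachol in lithium chloride buffer; plate controls were DMSO basal wells for no effect and reference inhibitor wells for full effect; higher means more IMPase inhibition seen as more IP1 and lower FRET ratio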
# Target sequence (P97697 whole entry, looked up): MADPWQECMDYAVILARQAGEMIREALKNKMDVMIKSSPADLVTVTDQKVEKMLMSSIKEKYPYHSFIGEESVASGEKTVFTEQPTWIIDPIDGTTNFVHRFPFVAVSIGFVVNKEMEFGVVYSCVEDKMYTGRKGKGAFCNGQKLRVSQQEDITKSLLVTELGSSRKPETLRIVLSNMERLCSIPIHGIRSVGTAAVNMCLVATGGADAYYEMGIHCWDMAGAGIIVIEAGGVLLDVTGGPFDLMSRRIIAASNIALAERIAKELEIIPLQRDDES
#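 Seeded CHO-M1 cells were dosed with compound at up to 46 uM, stimulated with carbachol for 30 min, then lysed in IP-One detection reagents. Higher IP1 lowers the TR-FRET signal.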
# Lamin A splicing: qHTS Assay for Modulators of Lamin A Splicing. HeLa LMNA splicing GFP/RFP minigene ratio, 48 h. Potency, µM (titrated, usually from 46.1 µM), without a hit: at the top dose ratio change, negative = inhibition, actives largely listed as inhibitors. 0.01% of 200,000 active; active means well fitted inhibition curve with a large enough effect in the signal ratio, with a control signal flat, not every such curve was filed as active; inconclusive means small, poorly fitted or top-dose-only effect, or effect the other way, or a change in a side signal; the % refers to the signal ratio; further: potency means the concentration at half of the fitted maximal effect
#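 S3 HeLa cells stably expressing lamin A-EGFP splicing minigene plus DsRed2, 600 cells/well, 48 h compound exposure at 37C. Laser-scanning cytometry; analysed as GFP (500-530 nm)/RFP (575-640 nm) total intensity ratio; 0.5% DMSO vehicle.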
# PNC assembly inh: High Content Assay for Compounds that inhibit the Assembly of the Perinucleolar Compartment | activity change (PNC), negative = inhibition, % at 10 µM | 3.1% of 140,000 active | AID 2417, 2010 | PC3M PTB-GFP, PNC prevalence imaging, 16 h; active compounds read low;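 active means readout at or below -70, meaning at least 70% loss of cells showing the perinucleolar compartment, a nuclear body marking cancer cells; inconclusive means readout between -30 and a set limit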;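 further: plate controls were DMSO wells for no effect and camptothecin positive control wells for full effect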
#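 Read-out is percentage of cells bearing a perinucleolar compartment, from automated 20x imaging of fixed, Hoechst-stained PC3M PTB-GFP cells. Cells were seeded 4 h, then exposed 16 h to compound (23 nl of library stock) in duplicate plates.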
# KinaseGlo FLuc: Counterscreen for Luciferase (Kinase-Glo TM) Inhibition; Luciferin 4-monooxygenase (Photuris pensylvanica), Q27757; Kinase-Glo luciferase, ATP luminescence, 8 min; Potency, µM (top dose mostly 38.3 µM), inactives show top-dose activity change, negative = inhibition, most hits filed as inhibitors; 0.28% of 200,000 active; AID 1379, 2008; active means well fitted inhibition curve with a large enough effect; inconclusive means small, poorly fitted or top-dose-only effect; further: potency means the concentration at half of the fitted maximal effect; nearly all actives have a fitted effect of over 60% in size
#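 Kinase-Glo luciferase light output from ATP and luciferin was measured with 10 uM ATP, within the enzyme's linear range. Buffer: 50 mM imidazole pH 7.2, 50 mM KCl, 7 mM MgCl2, 0.01% Tween 20, 0.05% BSA; luminescence read after 8 min at ambient temperature.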
# HPGD block: qHTS Assay for Inhibitors of HPGD (15-Hydroxyprostaglandin Dehydrogenase) | AID 894, 2007 | purified HPGD, NADH fluorescence kinetic, PGE2 substrate | 4.3% of 150,000 active | Potency, µM, for the others: at the highest dose activity change, negative = inhibition, actives largely listed as inhibitors | 15-hydroxyprostaglandin dehydrogenase [NAD(+)] (Homo sapiens), P15428; further: potency means the concentration at half of the fitted maximal effect
#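 NADH formation kinetics: reaction with 30 uM PGE2 and 1 mM NAD+ (final), 20 nM enzyme, Tris-HCl pH 8 with Tween 20, after 15 min compound preincubation at room temperature. Fluorescence change, last versus first of five reads.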
# ALDH1A1 block: qHTS Assay for Inhibitors of Aldehyde Dehydrogenase 1 (ALDH1A1). Aldehyde dehydrogenase 1A1 (Homo sapiens), P00352. Purified ALDH1A1, NADH fluorescence, propionaldehyde substrate. Potency, µM (titrated, usually from 75.3 µM), inactives show top-dose activity, negative = inhibition, actives largely listed as inhibitors. 7.3% of 220,000 active. AID 1030, 2008;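 further: potency means the concentration at half of the fitted maximal effect; plate controls were no enzyme wells and a reference inhibitor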
# Target sequence (P00352 whole entry, looked up): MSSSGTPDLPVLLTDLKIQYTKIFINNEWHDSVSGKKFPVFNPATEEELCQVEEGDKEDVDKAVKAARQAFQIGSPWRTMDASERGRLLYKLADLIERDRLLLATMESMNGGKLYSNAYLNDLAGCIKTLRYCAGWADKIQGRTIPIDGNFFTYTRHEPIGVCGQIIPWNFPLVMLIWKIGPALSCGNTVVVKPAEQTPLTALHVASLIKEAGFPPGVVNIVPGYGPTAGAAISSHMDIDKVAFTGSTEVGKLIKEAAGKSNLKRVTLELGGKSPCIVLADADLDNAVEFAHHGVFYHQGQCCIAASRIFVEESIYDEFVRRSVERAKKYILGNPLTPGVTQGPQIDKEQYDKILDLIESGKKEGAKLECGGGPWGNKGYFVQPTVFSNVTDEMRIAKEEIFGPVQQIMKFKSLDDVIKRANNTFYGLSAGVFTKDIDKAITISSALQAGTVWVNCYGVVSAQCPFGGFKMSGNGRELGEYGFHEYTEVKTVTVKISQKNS
# Active calls of the source: *; ? = inconclusive; . = no result given; [ ] = dose if it differs, or a comment. Only some compounds are listed: those with a hit (about 10% of all), similar ones and a draw of the others. Unless noted, the call rests on the fitted dose curve; in most records, active means well fitted inhibition curve with a large enough effect (not every such curve was filed as active); inconclusive means small, poorly fitted or top-dose-only effect, or another doubt; inactive means no such curve, though single readings can be large or run the other way. Unless noted, on the % scale 0 is the no-effect control and ±100 the full control effect.
SMILES,IMPase cell inh,Lamin A splicing,PNC assembly inh,KinaseGlo FLuc,HPGD block,ALDH1A1 block
CCOc1ccc(S(=O)(=O)Nc2ccc(S(=O)(=O)N3CCCC3)cc2)cc1,10,-11%,34,3%,-7%,3.2µM*
Cc1ccccc1-c1nc(CSc2nc3c(c(=O)[nH]2)CCC3)c(C)o1,.,2%,73,0%,4.5µM*,9%
Cc1nc2scc(-c3cccs3)c2c(=O)[nH]1,-3,-2%,?,-5%,22µM*,11µM*
O=c1c(-c2ccc(F)cc2)nc2cncnc2n1Cc1ccc(F)cc1,.,7%,.,.,.,-15%
CCc1ccc(CNC(=O)c2cnc(N3CCCCC3)c3ccccc23)cc1,.,-12%[46 µM],.,.,.,.
Cc1ccc(C(=O)c2oc3ccccc3c2NC(=O)COc2ccc(C(C)C)cc2)cc1,-6,.,.,.,.,.
O=C(NCCC1=CCCCC1)C1CCC(CNS(=O)(=O)c2ccccc2)CC1 (stereo not given),.,9%,-12,-1%,-13%,0.56µM*
c1ccc(Cn2nnc(-c3ccccc3)n2)cc1,-4,-4%,-100*,-1%,-19%,11%
COCCn1c(-c2ccco2)csc1=Nc1cccnc1,-4,3%,-14,-4%,-17%,?
CCCCc1nn2c(=O)cc(COC(=O)c3ccccc3NC(=O)C3CCCCC3)nc2s1,.,-4%[46 µM],.,.,.,.
COc1ccc2c(c1OC)C(=O)N1N=C(c3ccc(-c4ccccc4)cc3)CC21 (stereo not given),.,.,.,0%,.,?
CC(C)CSc1nc2c(c(=O)[nH]c(=O)n2C)n1CCc1ccccc1,0,29%,11,-9%,-11%,-13%
O=C(CCCn1c(=S)[nH]c2ccccc2c1=O)NC1CCCCC1,4,-2%,-12,16%,20µM*,-14%
Cc1nonc1C1CCCN1Cc1cn[nH]c1-c1ccc2c(c1)OCO2 (stereo not given),.,.,.,.,.,16µM*
NS(=O)(=O)c1ccc(NC(=O)CN2CCCCC2)cc1,-1,-9%,-83*,-2%,-11%,4%
CC1CCN(C(=O)c2ccc(NS(C)(=O)=O)cc2)CC1,7,-1%,-18,1%,10µM*,?
Cc1noc(C)c1C(=O)N1CCC2(CCCN(c3ccccn3)C2)CC1,.,.,.,1%,-39%,?
CCN1C(=O)/C(=C2/C=Cc3cc(C)ccc3N2CC)N(C)C1=S,?,-14%,?,10µM*,-1%,?
O=C(c1ccco1)N1CCN(c2nnc(-c3ccccc3)c3ccccc23)CC1,2,3%,3,3%,-6%,25µM*
Cc1cc(C)n(C(=O)COc2ccc(Cl)cc2Cl)n1,8,-11%,-23,-2%,-10%,4%
N#Cc1c(SCC(=O)O)nc(-c2ccccc2)c2c1CCCC2,?,7%,30,.,.,18µM*
Cc1ccc(C(=O)N/C(=C/c2cn(-c3ccccc3)nc2-c2ccccc2)C(=O)O)cc1,.,.,.,.,.,11µM*
Cc1ccc(C)c(/C(O)=C2\C(=O)C(=O)N(CCCn3ccnc3)C2c2ccncc2)c1 (stereo not given),4,7%,24,7%,28µM*,?
Cc1cccc2cc(CN(Cc3ccc(F)cc3)C(=O)N(C)C)c3nnnn3c12,12,?,-1,-3%,-3%,-15%
Cc1ccc(CNC(=O)CCCn2c(=O)c3ccccc3n(Cc3ccc(Cl)cc3)c2=O)cc1,1,.,.,.,.,.
SMILES,IMPase cell inh,Lamin A splicing,PNC assembly inh,KinaseGlo FLuc,HPGD block,ALDH1A1 block
CCN(CCCNC(=O)Cn1ncc2c(=O)oc3ccccc3c21)c1cccc(C)c1,-1,8%,-4,2%,-19%,-15%
Cc1ccc(S(=O)(=O)N/N=c2\oc3ccccc3cc2C(=O)Nc2cccc(C)c2)cc1,.,2%,15,-5%,-13%,0.16µM*
CCCCn1cc(S(=O)(=O)c2ccc(Cl)cc2)c(=O)c2cc(F)c(N3CCCCC3)cc21,.,12%[46 µM],.,.,.,.
COc1ccc(NC(=S)N2CCN(c3ccccn3)CC2)cc1OC,3,?,-115*,.,.,25µM*
CC(=O)N1CCN(C2=NC(=O)C(=C3CCCCC3)S2)CC1,2,-17%,-100*,4%,-9%,13µM*
COCCCNC(=O)CN(c1cc(Cl)cc(Cl)c1)S(C)(=O)=O,-5,-4%,-100*,2%,-10%,3%
CC(=O)c1ccc(N2CCN(C(=S)Nc3cc(C)ccc3C)CC2)cc1,0,-11%,-90*,-1%,-4%,4%
C#CCCCO/N=C1/C[C@@H](O)[C@@H](O)[C@@H]2[C@@H]3C(=O)N(C[C@@H]4CCCO4)C(=O)[C@H]3CC[C@H]12,.,.,.,.,.,2%[13.5 µM]
CCCCCCCCCCOC(=O)c1csc2nnsc12,-5,-9%,-100*,3%,-18%,4%
CC(C)NC(=O)c1onc(CSc2ccc(F)c(F)c2)c1C(=O)O,2,-6%[0.0737 µM],83,-1%,-21%,22µM*
COCC(=O)N1CCc2nc(-c3ccccc3)c3c(c2C1)CO[C@@H](C)C3,.,-12%[9.22 µM],.,-1%[7.66 µM],-11%,6%[13.5 µM]
CCOC(=O)CC(=O)CSc1nc(C)cc(-c2cccnc2)c1C#N,9,5%,23,5%,-6%,-15%
CCOc1cc(C2NC(=O)NC(O)(C(F)(F)F)C2C(=O)c2ccccc2)ccc1OC (stereo not given),-7,14%,-14,2%,3%,?
CCOC(=O)C1=C(C)N=c2s/c(=C\c3cccn3C)c(=O)n2C1c1cccc(OC)c1OC (stereo not given),6,4%,?,0%,-15%,6%
NC(=O)c1ccc(N2CCN(c3ccc(O)cc3)CC2)c([N+](=O)[O-])c1,.,?,.,-2%,.,16µM*
Nc1ccc2oc(-c3cccc4ccccc34)nc2c1,-9,1%,-4,-6%,22µM*,?
CCn1cc(C(=O)OCC(=O)c2cc(C)n(-c3ccc(OC(F)F)cc3)c2C)c(=O)c2ccc(C)nc21,.,1%,?,0%,-8%,10µM*
CN(C)c1ccc(C(=S)N2CCN(c3ccc([N+](=O)[O-])cc3)CC2)cc1,.,.,.,.,.,1µM*
Cc1c(N=C2C=C(Br)C(=O)C(Br)=C2)c(=O)n(-c2ccccc2)n1C,.,.,.,?,.,10µM*
COc1ccc(C(C)=O)cc1COc1ccccc1[N+](=O)[O-],.,?,.,3%,.,3.2µM*
CCCCNC(=O)CN1C(=O)c2cccnc2Sc2ccccc21,.,-4%[46 µM],.,.,.,.
COc1ccc(C)cc1-n1nc2ccccc2n1,.,.,.,-2%,.,-11%
C=C(C)CSc1cc(C)c(C#N)c2nc3ccccc3n12,1,-17%,-93*,11%,?,22%
CC(NC(=O)c1ccc(Br)o1)c1ccccc1 (stereo not given),.,?,.,4%,.,?
Cc1cc(C)nc(NS(=O)(=O)c2ccc(NC(=O)CN3C(=O)C4CC=CCC4C3=O)cc2)n1 (stereo not given),.,.,.,1%,.,32µM*
